# Experimental data taken from PubChem BioAssay (EPA / NIEHS).
# Activity calls are given as the source filed them. The calls were made as follows: active = hit-call score of the fitted dose curve at least 0.9, where 1 is the maximum; inactive = score below 0.9.
# Experiment: ATG_TCF_b_cat_CIS: Attagene CIS-FACTORIAL HepG2 Assay for human T-Cell-Factor with beta-catenin (TCF/b-cat) (AID 2282965)
# Conditions: HepG2 TCF/beta-catenin cis-reporter transcription, actives raise or lower the signal
# Experimental: ATG_CIS is a cell-based, multiplexed-readout assay that uses HepG2, a human liver cell line, with measurements taken at 24 hours after chemical dosing in a 24-well plate.ATG_TCF_b_cat_CIS is one of 52 assay component(s) measured or calculated from the ATG_CIS assay. It is designed to make measurements of mRNA induction, a form of inducible reporter, as detected with fluorescence intensity signals by Reverse transcription polymerase chain reaction (RT-PCR) and Capillary electrophoresis technology.Data from the assay component ATG_TCF_b_cat_CIS was analyzed into 1 assay endpoint. This assay endpoint, ATG_TCF_b_cat_CIS, was analyzed with bidirectional fitting relative to DMSO as the negative control and baseline of activity. Using a type of inducible reporter, measures of mRNA for gain or loss-of-signal activity can be used to understand the reporter gene at the transcription factor-level as they relate to the gene TCF7 and TCF7L2 and LEF1 and TCF7L1. Furthermore, this assay endpoint can be referred to as a primary readout, because this assay has produced multiple assay endpoints where this one serves a reporter gene function. To generalize the intended target to other relatable targets, this assay endpoint is annotated to the dna binding intended target family, where the subfamily is HMG box protein.
# Human liver HepG2 cells are transiently transfected with multiple reporter transcription units (MRTUs) in 6-well plates using FuGene 6 reagent (Roche; 3 ml FuGene/1 mg DNA). The MRTU constructs are regulated by a cis-regulating element (promoter). […] A major difference between the CIS and TRANS system is that in CIS activities of endogenous TFs are measured, whereas the TRANS assay evaluates changes in activities of exogenous, chimeric NR-Gal4 proteins. […] At the end of 24 hour incubation, total RNA was isolated using TriZol reagent (Invitrogen). The isolated RNA is then reverse-transcribed using oligo(dT) primer and Mo-MLV reverse transcriptase (Invitrogen) with DNAse I (Ambion) treatment for 30 min. The one-tenth of the produced cDNA was amplified by PCR using Taq DNA polymerase (Invitrogen) and two reporter sequence-specific primers. The PCR products were fluorescently labeled by primer extension with 6-arboxyfluorescein (6-FAM) 5'-labeled reporter sequence-specific primer (2 min at 95 C, 20 s at 68 C and 10 min at 72 C) and these products were digested with 5U of HpaI (New England Biolabs) for 2h at 37 C. The fragments were purified using Qiaquick PCR columns (Qiagen), analyzed on an ABI 3130xL genetic analyzer (Applied Biosystems) with peak positions identified by using a set of X-rhodamine (ROX)-labeled MapMarker1000 molecular weight standards (BioVentures). The raw capillary electrophoresis data was processed using Attagraph software (Attagene).
SMILES,outcome,AC50
CCCCOC(=O)C(C)O (stereo not given),inactive,
CCOC(OCC)OCC,inactive,
NCC(F)(F)C(F)(F)C(F)(F)C(F)(F)C(F)(F)C(F)(F)C(F)(F)C(F)(F)F,inactive,
CSc1ccc(Cl)cc1,inactive,
Oc1ccc(C2(c3ccc(O)c(C4CCCCC4)c3)CCCCC2)cc1C1CCCCC1,,33.4 µM (active)
C=CC(=O)OCC(F)(F)C(F)(F)C(F)(F)COC(=O)C=C,,19.8 µM (active)
O=c1[nH]cccc1O,inactive,
O=C(O)C(F)(F)C(F)(F)C(F)(F)C(F)(F)C(F)(F)C(F)(F)C(F)F,inactive,
CC(C)OC(=O)COc1ccc(Cl)cc1Cl,inactive,
CCCCCC/C=C/CCCCCCCC(=O)O,inactive,
O=C1c2c(O)ccc(Nc3ccc(CCO)cc3)c2C(=O)c2c([N+](=O)[O-])ccc(O)c21,inactive,
CCOC(C=C(C)CCC=C(C)C)OCC,inactive,
CC1=CCC2C(=O)OC(=O)C2C1 (stereo not given),inactive,
CCC(=O)OC(C)c1ccccc1 (stereo not given),inactive,
CO[Si](C)(CCC(F)(F)C(F)(F)C(F)(F)C(F)(F)C(F)(F)C(F)(F)F)OC,inactive,
NC(=O)C(F)(F)C(F)(F)C(F)(F)C(F)F,inactive,
Nc1c(Br)cc([N+](=O)[O-])cc1Br,inactive,
OCCC(O)CO (stereo not given),inactive,
CCCC(=O)OCC(COC(=O)CCC)OC(=O)CCC,,64 µM (active)
CCCCCCCCCCCC(=O)Cl,,161 µM (active)

SMILES,outcome,AC50
O=S(=O)(O)CCC(F)(F)C(F)(F)C(F)(F)C(F)(F)C(F)(F)C(F)(F)C(F)(F)C(F)(F)F,inactive,
CCN=c1cc2oc3cc(NCC)c(C)cc3c(-c3ccccc3C(=O)OCC)c-2cc1C,,7.34 µM (active)
CC(C)(C)C(=O)C1C(=O)c2ccccc2C1=O,inactive,
CCOCN(C(=O)CS(=O)(=O)O)c1c(C)cccc1CC,inactive,
CC(O)C#CC(C)O (stereo not given),,99.5 µM (active)
NC(=O)C(F)(F)C(F)(F)C(F)(F)C(F)(F)C(F)(F)C(F)(F)C(F)(F)F,inactive,
FC(F)(F)C(F)(F)C(F)(F)C(F)(F)C(F)(F)C(F)(F)C(F)(F)CCI,inactive,
OCCCCC(F)(F)C(F)(F)C(F)(F)C(F)(F)F,inactive,
Oc1ccc2c(c1)CCC2,inactive,
O=C(Cl)C(F)(F)C(F)(F)C(F)(F)C(F)(F)C(F)(F)C(F)(F)C(F)(F)F,inactive,
O=C1c2ccccc2C(=O)c2c(Cl)cccc21,inactive,
Cc1ccc(O)c(-n2nc3ccccc3n2)c1,inactive,
Cc1cc(O)c(C(C)(C)C)cc1C(C)(C)C,inactive,
C[Si](C)O[Si](C)C,inactive,
CC(=O)CCC(C)C,inactive,
O=C(O)C(F)(F)C(F)(F)C(F)(F)OC(F)(C(F)(F)F)C(F)(F)F,,285 µM (active)
CCC(Cc1c(I)cc(I)c(N)c1I)C(=O)O (stereo not given),,55.5 µM (active)
CC(C)CCCC(C)CCO (stereo not given),inactive,
NC(O)(C(F)(F)F)C(F)(F)F,inactive,
CCc1ccc(C)nc1,inactive,
